Source: PubChem BioAssay (EPA / NIEHS)
Records with an inconclusive call do not appear. Activity calls are given as the source filed them. Rule for the calls: active = hit-call score of the fitted dose curve at least 0.9, where 1 is the maximum; inconclusive = response in the unintended direction; inactive = score below 0.9.

How the values were obtained:
[1] = target: human Acetylcholinesterase (AChE), ACHE (gene 43) (UniProt P22303); experiment: NVS_ENZ_hAChE: NovaScreen (NVS) Enzymatic Assay for human Acetylcholinesterase (AChE) (AID 2283129)
Sequence of human Acetylcholinesterase (AChE), ACHE (gene 43) (P22303 whole entry, looked up): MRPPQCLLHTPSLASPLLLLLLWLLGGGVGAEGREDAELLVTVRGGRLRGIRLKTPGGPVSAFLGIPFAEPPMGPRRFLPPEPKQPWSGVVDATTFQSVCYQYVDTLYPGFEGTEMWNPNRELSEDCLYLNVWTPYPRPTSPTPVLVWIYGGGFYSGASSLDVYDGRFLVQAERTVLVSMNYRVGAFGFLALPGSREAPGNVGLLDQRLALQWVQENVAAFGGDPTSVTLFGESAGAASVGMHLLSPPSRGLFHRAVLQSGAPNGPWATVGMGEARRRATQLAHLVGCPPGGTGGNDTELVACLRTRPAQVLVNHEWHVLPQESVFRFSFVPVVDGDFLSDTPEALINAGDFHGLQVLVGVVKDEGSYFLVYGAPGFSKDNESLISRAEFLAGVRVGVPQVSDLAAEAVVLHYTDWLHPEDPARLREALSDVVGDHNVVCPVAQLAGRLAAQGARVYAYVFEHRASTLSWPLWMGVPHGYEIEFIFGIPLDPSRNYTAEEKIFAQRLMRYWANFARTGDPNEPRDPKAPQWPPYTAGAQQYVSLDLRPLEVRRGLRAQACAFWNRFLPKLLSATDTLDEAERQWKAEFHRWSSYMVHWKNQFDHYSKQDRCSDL
How it was run: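 Actives from a duplicate single-point screen (25 uM) were followed up in concentration series. Enzyme activity read by absorbance (colorimetric) 0.33 hour after dosing, cell-free, normalized to DMSO, with loss of signal scored.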

[2] = target: human Caspase 2 (CASP2), CASP2 (gene 835) (UniProt P42575); experiment: NVS_ENZ_hCASP2: NovaScreen (NVS) Enzymatic Assay for human Caspase 2 (CASP2) (AID 2283135)
Sequence of human Caspase 2 (CASP2), CASP2 (gene 835) (P42575 whole entry, looked up): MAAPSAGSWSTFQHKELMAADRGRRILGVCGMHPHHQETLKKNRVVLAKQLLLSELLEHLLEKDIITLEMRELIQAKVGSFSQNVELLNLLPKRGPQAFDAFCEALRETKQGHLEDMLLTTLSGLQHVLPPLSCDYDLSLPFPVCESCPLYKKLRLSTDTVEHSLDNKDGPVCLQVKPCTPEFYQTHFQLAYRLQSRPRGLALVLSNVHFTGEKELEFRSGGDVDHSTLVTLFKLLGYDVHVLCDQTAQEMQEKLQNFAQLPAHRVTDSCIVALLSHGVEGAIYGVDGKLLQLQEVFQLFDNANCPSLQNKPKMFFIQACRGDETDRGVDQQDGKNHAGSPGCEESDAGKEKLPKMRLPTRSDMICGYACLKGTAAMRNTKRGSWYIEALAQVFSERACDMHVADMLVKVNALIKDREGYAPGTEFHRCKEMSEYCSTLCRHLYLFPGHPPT
How it was run: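 Single-point duplicate testing at 25 uM preceded concentration series topping at 50 uM. Activity of the recombinant E. coli-derived protease was followed by fluorescent substrate cleavage 1 h post-dosing, relative to DMSO.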

[3] = target: rat Adenylate Cyclase, Forskolin Stimulated, Adcy5 (gene 64532) (UniProt Q04400); experiment: NVS_ENZ_rACFSKBinding: NovaScreen (NVS) Enzymatic Assay for rat Adenylate Cyclase, Forskolin Stimulated (AID 2283232)
How it was run: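 Chemicals were first tested at 25 uM in duplicate, then hits run as concentration series with top concentration 50 uM. Enzyme source was rat forebrain membranes; radiometric filter read-out after 1 h, referenced to DMSO.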

[4] = target: Norway rat Vesicular Monoamine Transporter (VMAT2), neurotransmitter transporter, Slc18a2 (gene 25549) (UniProt Q01827); experiment: NVS_TR_rVMAT2: NovaScreen (NVS) Transporter Assay for Norway rat Vesicular Monoamine Transporter (VMAT2), neurotransmitter transporter (AID 2283376);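 note: actives lower the bound radioligand signal below the DMSO level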
Sequence of Norway rat Vesicular Monoamine Transporter (VMAT2), neurotransmitter transporter, Slc18a2 (gene 25549) (Q01827 whole entry, looked up): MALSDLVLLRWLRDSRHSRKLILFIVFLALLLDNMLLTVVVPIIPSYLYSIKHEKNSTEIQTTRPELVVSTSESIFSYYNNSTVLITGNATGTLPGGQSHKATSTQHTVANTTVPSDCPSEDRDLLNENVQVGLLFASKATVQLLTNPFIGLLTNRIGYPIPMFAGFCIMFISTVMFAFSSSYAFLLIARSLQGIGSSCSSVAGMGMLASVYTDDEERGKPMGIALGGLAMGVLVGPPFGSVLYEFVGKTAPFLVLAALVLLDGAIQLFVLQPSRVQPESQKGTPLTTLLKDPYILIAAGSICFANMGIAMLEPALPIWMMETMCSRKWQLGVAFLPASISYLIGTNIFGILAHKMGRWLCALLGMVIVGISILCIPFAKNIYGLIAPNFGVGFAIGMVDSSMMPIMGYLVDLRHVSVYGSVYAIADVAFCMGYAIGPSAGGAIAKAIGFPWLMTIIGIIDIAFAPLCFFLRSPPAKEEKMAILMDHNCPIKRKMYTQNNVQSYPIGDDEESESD
How it was run: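 Using rat forebrain membranes, specific radioligand binding to VMAT2 was measured by filtration and scintillation counting after 1 hour. Chemicals screened at 25 uM in duplicate, actives retested in concentration series, DMSO baseline.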

[5] = target: human Ephrin type-A Receptor 2 (EphA2), EPHA2 (gene 1969) (UniProt P29317); experiment: NVS_ENZ_hEphA2: NovaScreen (NVS) Enzymatic Assay for human Ephrin type-A Receptor 2 (EphA2) (AID 2283155)
How it was run: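 Enzyme activity of recombinant EphA2 read by fluorescence after mobility-shift separation, 1 h after dosing. Chemicals first tested at 25 uM (duplicate); those passing threshold run as concentration series, top 50 uM, single replicate, relative to DMSO.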

[6] = target: human Fibroblast Growth Factor Receptor 1 (FGFR1), FGFR1 (gene 2260) (UniProt P11362); experiment: NVS_ENZ_hFGFR1: NovaScreen (NVS) Enzymatic Assay for human Fibroblast Growth Factor Receptor 1 (FGFR1) (AID 2283159);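 for AC50: hits lower the signal so potencies describe inhibitors of the kinase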
Sequence of human Fibroblast Growth Factor Receptor 1 (FGFR1), FGFR1 (gene 2260) (P11362 whole entry, looked up): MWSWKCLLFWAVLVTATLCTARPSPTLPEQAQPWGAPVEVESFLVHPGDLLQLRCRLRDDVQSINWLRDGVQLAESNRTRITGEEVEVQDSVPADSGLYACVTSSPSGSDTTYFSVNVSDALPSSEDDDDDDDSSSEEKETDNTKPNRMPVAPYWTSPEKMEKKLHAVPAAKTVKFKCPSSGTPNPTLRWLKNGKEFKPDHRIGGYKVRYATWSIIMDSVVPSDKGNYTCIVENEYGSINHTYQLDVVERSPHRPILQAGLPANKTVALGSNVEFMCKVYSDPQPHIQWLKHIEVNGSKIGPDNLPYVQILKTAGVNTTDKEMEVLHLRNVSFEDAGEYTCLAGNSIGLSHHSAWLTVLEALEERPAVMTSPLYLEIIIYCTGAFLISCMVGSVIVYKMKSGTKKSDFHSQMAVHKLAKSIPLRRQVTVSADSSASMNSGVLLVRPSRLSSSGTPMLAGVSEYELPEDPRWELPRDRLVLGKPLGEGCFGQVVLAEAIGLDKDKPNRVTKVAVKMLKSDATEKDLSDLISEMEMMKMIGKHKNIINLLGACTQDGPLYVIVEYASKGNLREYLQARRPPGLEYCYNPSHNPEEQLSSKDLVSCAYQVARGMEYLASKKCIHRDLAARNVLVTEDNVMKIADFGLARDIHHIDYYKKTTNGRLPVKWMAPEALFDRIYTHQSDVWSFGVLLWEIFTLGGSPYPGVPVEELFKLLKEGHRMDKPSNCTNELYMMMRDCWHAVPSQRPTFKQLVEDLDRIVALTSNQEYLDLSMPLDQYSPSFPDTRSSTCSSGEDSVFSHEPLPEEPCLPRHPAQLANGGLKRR
How it was run: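 Cell-free recombinant kinase with fluorescent substrate, product separated by electrophoretic mobility shift; read 1 hour after dosing, loss of signal relative to DMSO. Initial screen in duplicate at 25 uM, actives followed in concentration series.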

[7] = target: human p21 Activated Kinase 4 (PAK4), PAK4 (gene 10298) (UniProt O96013); experiment: NVS_ENZ_hPAK4: NovaScreen (NVS) Enzymatic Assay for human p21 Activated Kinase 4 (PAK4) (AID 2283189)
How it was run: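 Extracted PAK4 enzyme activity read by fluorescence with mobility-shift separation 1 h after chemical addition. Duplicate single-concentration screen at 25 uM, DMSO as negative control.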

[8] = target: human Raf-1 Proto-Oncogene, serine/threonine Kinase (RAF1), RAF1 (gene 5894) (UniProt P04049); experiment: NVS_ENZ_hRAF1: NovaScreen (NVS) Enzymatic Assay for human Raf-1 Proto-Oncogene, serine/threonine Kinase (RAF1) (AID 2283216)
Sequence of human Raf-1 Proto-Oncogene, serine/threonine Kinase (RAF1), RAF1 (gene 5894) (P04049 whole entry, looked up): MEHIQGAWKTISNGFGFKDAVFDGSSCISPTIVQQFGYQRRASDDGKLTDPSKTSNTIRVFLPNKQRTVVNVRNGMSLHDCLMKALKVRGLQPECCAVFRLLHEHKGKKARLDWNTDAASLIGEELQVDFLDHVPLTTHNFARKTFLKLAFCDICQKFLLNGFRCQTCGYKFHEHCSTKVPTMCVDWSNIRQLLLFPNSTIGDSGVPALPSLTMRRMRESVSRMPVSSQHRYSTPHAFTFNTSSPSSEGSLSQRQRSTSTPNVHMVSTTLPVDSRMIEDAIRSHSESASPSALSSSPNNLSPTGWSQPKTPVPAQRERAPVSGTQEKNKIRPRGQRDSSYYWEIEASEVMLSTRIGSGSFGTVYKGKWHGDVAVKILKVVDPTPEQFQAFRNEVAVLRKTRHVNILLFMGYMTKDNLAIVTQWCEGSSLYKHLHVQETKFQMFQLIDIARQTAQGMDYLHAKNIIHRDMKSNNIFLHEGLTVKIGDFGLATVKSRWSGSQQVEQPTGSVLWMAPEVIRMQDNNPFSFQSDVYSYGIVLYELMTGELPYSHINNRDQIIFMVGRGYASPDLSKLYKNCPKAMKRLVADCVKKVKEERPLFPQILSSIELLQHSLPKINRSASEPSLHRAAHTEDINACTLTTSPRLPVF
How it was run: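 Single-point screening at 25 uM (duplicate), followed by singleton concentration-response to 50 uM maximum for chemicals exceeding threshold. Enzyme activity from fluorescent substrate-product mobility-shift separation after 1 h, relative to DMSO.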

[9] = target: human Tyrosine Protein Kinase Receptor Tie-2 (Tie2), TEK (gene 7010) (UniProt Q02763); experiment: NVS_ENZ_hTie2: NovaScreen (NVS) Enzymatic Assay for human Tyrosine Protein Kinase Receptor Tie-2 (Tie2) (AID 2283225)
How it was run: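 Substrate and product were separated by mobility shift and detected by fluorescence after a 1-hour reaction with recombinant Tie2. Chemicals passing a 25 uM single-point screen were titrated to a maximum of 50 uM. Results were normalized to DMSO baseline.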

[10] = TOX21_TRB_BLA_Agonist_Followup_viability: Viability Assessment in the Tox21 Thyroid Hormone Receptor beta Agonism Beta-lactamase (BLA) Follow-Up Assay (AID 2283956)
How it was run: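 Viability was read as CellTiter-Glo luminescence in the same wells as the TRb-bla agonist read-out. HEK293T GAL4-TRb LBD cells were treated for 18 h (37C, 5% CO2) at 11 concentrations in triplicate. Fits were bidirectional versus DMSO baseline.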

[11] = target: rat Acetylcholinesterase (AChE), Ache (gene 83817) (UniProt P37136); experiment: NVS_ENZ_rAChE: NovaScreen (NVS) Enzymatic Assay for rat Acetylcholinesterase (AChE) (AID 2283233)
Sequence of rat Acetylcholinesterase (AChE), Ache (gene 83817) (P37136 whole entry, looked up): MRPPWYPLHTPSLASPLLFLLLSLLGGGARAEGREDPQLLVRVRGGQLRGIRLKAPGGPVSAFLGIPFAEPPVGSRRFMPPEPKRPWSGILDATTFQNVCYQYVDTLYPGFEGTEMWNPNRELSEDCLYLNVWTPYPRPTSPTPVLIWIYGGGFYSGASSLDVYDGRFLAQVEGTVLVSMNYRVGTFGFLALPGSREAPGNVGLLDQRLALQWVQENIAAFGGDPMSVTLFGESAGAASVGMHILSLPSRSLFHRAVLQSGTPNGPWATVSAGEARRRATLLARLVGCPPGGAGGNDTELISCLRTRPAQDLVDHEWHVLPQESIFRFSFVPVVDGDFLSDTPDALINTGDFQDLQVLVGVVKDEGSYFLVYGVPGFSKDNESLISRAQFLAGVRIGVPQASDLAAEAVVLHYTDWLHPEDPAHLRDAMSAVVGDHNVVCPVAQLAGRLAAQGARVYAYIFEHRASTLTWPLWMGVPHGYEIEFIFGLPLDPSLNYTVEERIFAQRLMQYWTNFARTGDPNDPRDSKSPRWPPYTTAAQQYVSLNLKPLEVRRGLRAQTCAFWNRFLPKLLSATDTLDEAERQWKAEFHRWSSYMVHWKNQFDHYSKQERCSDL
How it was run: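 Compounds first screened at 25 uM in duplicate, then those passing threshold tested in concentration series up to 50 uM, against AChE from rat brain membranes. Enzyme activity read by absorbance at 0.33 h; inhibition scored versus DMSO.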

[12] = test system: rat Monoamine Oxidase, MAO-A, Peripheral (MAOAP), gene 29253; experiment: NVS_ENZ_rMAOAP: NovaScreen (NVS) Enzymatic Assay for rat Monoamine Oxidase, MAO-A, Peripheral (MAOAP) (AID 2283237)
How it was run: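 Scintillation counting tracked MAO-A activity in a cell-free rat liver mitochondrial membrane prep, read 1.17 hours after compound addition. Single-point duplicate testing at 25 uM preceded concentration-response follow-up; activity was fitted relative to DMSO.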

[13] = test system: rat Monoamine Oxidase, MAO-A, Central (MAOAC), gene 29253; experiment: NVS_ENZ_rMAOAC: NovaScreen (NVS) Enzymatic Assay for rat Monoamine Oxidase, MAO-A, Central (MAOAC) (AID 2283243);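 note: potency refers to inhibition seen as signal drop below DMSO baseline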
How it was run: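 Enzyme from rat brain, cell-free radiodetection format. Counts taken at 1.5 h; activity fitted against DMSO baseline, loss of signal marking inhibition. Confirmatory concentration series followed the 25 uM duplicate screen.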

[14] = target: human Neonicotinoid receptor (NNR), CHRNA2 (gene 1135) (UniProt Q15822); experiment: NVS_LGIC_hNNR_NBungSens: NovaScreen (NVS) Ligand-Gated Ion Channel Assay for human Neonicotinoid receptor (NNR) (AID 2283313)
How it was run: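 Compounds first screened in duplicate at 25 uM, then actives re-tested in single-replicate dose series up to 50 uM. Binding measured as displacement of specific radioligand from neuroblastoma membrane receptors after 2 h, scintillation read on filters.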

[15] = target: human AMP-activated Protein Kinase, alpha 1 (AMPKa1), PRKAA1 (gene 5562) (UniProt Q13131); experiment: NVS_ENZ_hAMPKa1: NovaScreen (NVS) Enzymatic Assay for human AMP-activated Protein Kinase, alpha 1 (AMPKa1) (AID 2283130)
Sequence of human AMP-activated Protein Kinase, alpha 1 (AMPKa1), PRKAA1 (gene 5562) (Q13131 whole entry, looked up): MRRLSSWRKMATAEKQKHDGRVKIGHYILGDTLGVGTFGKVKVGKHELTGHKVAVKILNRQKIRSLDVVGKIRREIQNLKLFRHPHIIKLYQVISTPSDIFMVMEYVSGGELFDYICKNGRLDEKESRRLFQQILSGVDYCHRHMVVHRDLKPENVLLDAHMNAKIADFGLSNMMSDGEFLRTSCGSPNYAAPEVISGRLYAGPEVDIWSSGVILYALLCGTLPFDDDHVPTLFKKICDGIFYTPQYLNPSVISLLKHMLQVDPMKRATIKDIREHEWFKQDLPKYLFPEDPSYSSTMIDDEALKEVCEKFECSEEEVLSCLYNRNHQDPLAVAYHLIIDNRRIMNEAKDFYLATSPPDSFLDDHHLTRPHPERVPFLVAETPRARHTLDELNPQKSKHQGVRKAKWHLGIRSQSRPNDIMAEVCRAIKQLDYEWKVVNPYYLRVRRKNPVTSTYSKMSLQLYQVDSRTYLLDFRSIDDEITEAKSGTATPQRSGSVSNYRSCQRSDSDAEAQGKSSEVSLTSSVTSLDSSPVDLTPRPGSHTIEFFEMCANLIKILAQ
How it was run: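 Compounds were screened in duplicate at 25 uM, and those reaching ~30% inhibition were titrated up to 50 uM. The enzyme was recombinant human AMPKα1, and kinase turnover was read by fluorescence/mobility shift 1 h post-dosing as loss of signal versus DMSO.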

[16] = target: human Matrix Metalloproteinase-1 (MMP1), MMP1 (gene 4312) (UniProt P03956); experiment: NVS_ENZ_hMMP1: NovaScreen (NVS) Enzymatic Assay for human Matrix Metalloproteinase-1 (MMP1) (AID 2283181)
How it was run: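 Cell-free fluorescent substrate assay of human MMP1, read after 1 h. A single 25 uM duplicate screen was followed by concentration series to a maximum of 50 uM for actives meeting threshold; inhibition analysed against DMSO baseline.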

[17] = target: human Phosphatase and Tensin Homolog (PTEN), PTEN (gene 5728) (UniProt P60484); experiment: NVS_ENZ_hPTEN: NovaScreen (NVS) Enzymatic Assay for human Phosphatase and Tensin Homolog (PTEN) (AID 2283203)
Sequence of human Phosphatase and Tensin Homolog (PTEN), PTEN (gene 5728) (P60484 whole entry, looked up): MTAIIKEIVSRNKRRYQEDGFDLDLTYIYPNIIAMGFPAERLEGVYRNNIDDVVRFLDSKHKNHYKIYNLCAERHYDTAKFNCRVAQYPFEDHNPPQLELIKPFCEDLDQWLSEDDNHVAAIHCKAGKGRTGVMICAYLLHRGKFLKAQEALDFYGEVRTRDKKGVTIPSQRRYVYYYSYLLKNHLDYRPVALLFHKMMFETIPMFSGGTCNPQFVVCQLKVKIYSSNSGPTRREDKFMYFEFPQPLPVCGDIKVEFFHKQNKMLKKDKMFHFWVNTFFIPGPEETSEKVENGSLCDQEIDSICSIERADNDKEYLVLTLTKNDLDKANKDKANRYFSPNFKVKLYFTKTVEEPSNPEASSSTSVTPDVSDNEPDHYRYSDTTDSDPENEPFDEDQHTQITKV
How it was run: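 Loss of fluorescent product signal after mobility-shift separation reports PTEN activity, recombinant human enzyme, 1 h after compound addition. Single 25 uM duplicate screen, then concentration-response on actives; DMSO baseline.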

[18] = target: human Aurora Kinase A - serine/threonine-protein Kinase 6 (AurA), AURKA (gene 6790) (UniProt O14965); experiment: NVS_ENZ_hAurA: NovaScreen (NVS) Enzymatic Assay for human Aurora Kinase A - serine/threonine-protein Kinase 6 (AurA) (AID 2283142)
How it was run: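 Recombinant human AurA activity read by fluorescence after mobility-shift separation of product from substrate; 1 hour incubation. Chemicals first run in duplicate at 25 uM, then concentration series to 50 uM if over threshold; fitted relative to DMSO.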

[19] = target: human Protein Tyrosine Phosphatase Non-receptor Type 2 (PTPN2), PTPN2 (gene 5771) (UniProt P17706); experiment: NVS_ENZ_hPTPN2: NovaScreen (NVS) Enzymatic Assay for human Protein Tyrosine Phosphatase Non-receptor Type 2 (PTPN2) (AID 2283207)
How it was run: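 Activity measured as fluorescence after mobility-shift separation of substrate and product, 1 h after compound. Duplicate single-point 25 uM primary testing, concentration series for actives; inhibition scored as signal loss relative to DMSO baseline.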

[20] = target: Bile acid receptor (Homo sapiens) (UniProt Q96RI1); experiment: NVS_NR_hFXR_Agonist: NovaScreen (NVS) Nuclear Receptor Binding Assay for human Farnesoid X Receptor Agonism (FXR) (AID 2283347)
How it was run: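 Agonist-mode FXR assay read by time-resolved FRET 1 h after compound addition, using isolated human receptor protein without cells. Duplicate 25 uM single-point primary screen, concentration series for confirmed actives; DMSO as baseline.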

[21] = target: Protein deacetylase HDAC6 (Homo sapiens) (UniProt Q9UBN7); experiment: NVS_ENZ_hHDAC6: NovaScreen (NVS) Enzymatic Assay for human Histone Deacetylase 6 (HDAC6) (AID 2283164)
How it was run: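 Concentration-response runs up to 50 uM followed a duplicate 25 uM single-point screen. Deacetylase activity of recombinant human HDAC6 read by fluorescence after 1 h, with mobility-shift separation of substrate and product; DMSO as baseline.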

O=C(OC[C@H]1O[C@@H](OC(=O)c2cc(O)c(O)c(OC(=O)c3cc(O)c(O)c(O)c3)c2)[C@H](OC(=O)c2cc(O)c(O)c(OC(=O)c3cc(O)c(O)c(O)c3)c2)[C@@H](OC(=O)c2cc(O)c(O)c(OC(=O)c3cc(O)c(O)c(O)c3)c2)[C@@H]1OC(=O)c1cc(O)c(O)c(OC(=O)c2cc(O)c(O)c(O)c2)c1)c1cc(O)c(O)c(OC(=O)c2cc(O)c(O)c(O)c2)c1
AC50 [1]: 0.644 µM (active) | AC50 [2]: 4.65 µM (active) | outcome [3]: inactive | outcome [4]: inactive

O=C(O)Cc1cc(I)c(Oc2cc(I)c(O)c(I)c2)c(I)c1
AC50 [1]: 2.92 µM (active) | outcome [5]: inactive | outcome [6]: inactive | outcome [7]: inactive | outcome [8]: inactive | outcome [9]: inactive | outcome [10]: inactive

Clc1cc(Cl)c2c(c1)N=C1CCCCCN1C2
AC50 [1]: 0.351 µM (active) | outcome [6]: inactive | outcome [8]: inactive | AC50 [11]: 0.463 µM (active) | AC50 [12]: 4.96 µM (active) | AC50 [13]: 8.08 µM (active) | AC50 [14]: 1.98 µM (active)

CC(C)CC(C)(O)C#CC(C)(O)CC(C)C (stereo unspecified)
outcome [15]: inactive

Nc1ccc2c(c1)C(=O)c1ccccc1C2=O
outcome [1]: inactive | AC50 [12]: 6.14 µM (active) | AC50 [13]: 3.68 µM (active) | outcome [4]: inactive

O=C1c2c(O)cccc2Cc2cccc(O)c21
AC50 [1]: 0.484 µM (active) | AC50 [2]: 1.03 µM (active) | AC50 [16]: 15.7 µM (active)

CSC(=O)c1cccc2nnsc12
outcome [1]: inactive | outcome [17]: inactive | AC50 [11]: 1.32 µM (active) | outcome [12]: inactive | AC50 [13]: 28.2 µM (active)

O=C(O)C1(C(=O)Nc2ccc(Cl)cc2Cl)CC1
AC50 [15]: 7.12 µM (active) | AC50 [18]: 16.3 µM (active) | AC50 [6]: 18.3 µM (active) | AC50 [17]: 3.91 µM (active) | AC50 [19]: 10.1 µM (active) | outcome [9]: inactive | outcome [20]: inactive

Cn1c(=O)cc(Oc2ccc(F)cc2F)c2cnc(NCC(C)(C)O)nc21
AC50 [1]: 17.3 µM (active) | outcome [21]: inactive | outcome [8]: inactive
